PubChem BioAssay (NCATS)
Inconclusive results are not listed. Calls of active or inactive are those of the source. Unless noted, calls come from the whole dose curve; as a rule, active = well fitted curve in the direction sought with a large enough effect; inconclusive = small, poorly fitted or top-dose-only effect, or another doubt; inactive = no such curve, though single readings can be large; an effect the other way counts as inactive or inconclusive.

Legend:
[1] = Cell Viability - BJ (AID 421; calls by dose curve;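 note: potency is the fitted concentration of half-maximal effect; cells exposed to compound for 40 hours at 37 °C before readout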); conditions: BJ fibroblast viability, qHTS
Summary of the method: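 Cytotoxicity as drop in intracellular ATP (CellTiter-Glo, 20 min RT) after 40 hr compound exposure of BJ fibroblasts at 37 °C. Titrations scaled between DMSO and 100 uM tamoxifen, Hill-fitted for AC50.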

[2] = Cell Viability - Jurkat (AID 426;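 active = dose-dependent loss of cell ATP signal giving a full or clear fitted curve, ranked by lower potency value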;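 note: potency is the fitted concentration of half-maximal effect; cells exposed to compound for 40 hours at 37 °C before ATP read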); conditions: qHTS
Summary of the method: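 Cells of the human T-cell leukemia line Jurkat (E6-1) are seeded at 5000 per well, treated with compound across a concentration range for 40 hours at 37 °C, then lysed with CellTiter-Glo; luminescence reports ATP.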

[3] = Cell Viability - Hek293 (AID 427;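 active = compounds whose dose-response curve shows a full or clear partial loss of cell viability, called from curve shape rather than a numeric limit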;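 note: potency is the fitted concentration of half-maximal effect; cells exposed to compound for 40 hours at 37 °C before reading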); conditions: qHTS
Summary of the method: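 Luminescent ATP content (CellTiter-Glo, 20 min at room temperature) was measured after a 40 hr, 37 °C compound exposure of HEK293 cells. AC50 values came from Hill-equation fits of qHTS concentration-response data normalized to DMSO and 100 uM tamoxifen.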

[4] = Cell Viability - HepG2 (AID 433; calls by dose curve;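 note: potency is the fitted concentration of half-maximal effect; potency for ATP loss meaning cytotoxicity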); conditions: qHTS
Summary of the method: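 Read-out is luciferase-based quantitation of cellular ATP as a measure of viable HepG2 cells after 40 h treatment at 37 °C. Signal decrease is scaled between DMSO-only and 100 uM tamoxifen controls, with AC50 fitted by the Hill equation.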

[5] = Cell Viability - MRC5 (AID 434; calls by dose curve;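 note: potency is the fitted concentration of half-maximal effect; potency reflects cytotoxicity seen as loss of intracellular ATP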); conditions: MRC5 lung fibroblast viability, qHTS
Summary of the method: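 AC50 values come from Hill-equation fits of intracellular ATP loss, measured by CellTiter-Glo luminescence. Normal lung fibroblasts (MRC5) had 40 hr compound treatment at 37 C, normalized between DMSO and 100 uM tamoxifen.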

[6] = Cell Viability - SK-N-SH (AID 435; calls by dose curve;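 note: potency is the fitted concentration of half-maximal effect; compound exposure lasted 40 h at 37 °C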); conditions: SK-N-SH neuroblastoma cell viability qHTS
Summary of the method: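 Luminescent ATP signal served as the viability read-out after 40 hours of compound treatment of human neuroblastoma SK-N-SH cells. Concentration-response data, scaled between DMSO and 100 uM tamoxifen, gave AC50 values by standard Hill modeling.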

[7] = target: Mitogen-activated protein kinase 10 (Mus musculus) (UniProt Q61831); experiment: JNK3 AlphaScreen Assay (AID 530; active = well fitted curve in either direction with a large enough effect, not every such curve was filed as active;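 note: kinase came from lysate of stimulated human HepG2 cells; signal reports phosphorylation of biotinylated GST-cJun 1-79 at Ser73 with 10 µM ATP; % is set by controls: 0 for no effect and ±100 for the full control effect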)
Summary of the method: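 qHTS titrations with 15 min compound pre-incubation before adding ATP (10 uM final). Read-out: AlphaScreen of Ser73-phosphorylated biotin-GST-cJun using HepG2 lysate JNK3 activated by IL-1β and TNFα.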

[8] = Cell Viability - N2a (AID 540); conditions: N2a mouse neuroblastoma cell viability; at 92.2 µM (top of the series);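 note: cells exposed to compound for 40 h at 37 °C; plate controls were DMSO alone for no effect and tamoxifen control for full effect; nearly all actives have a fitted effect of over 45% in size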
Summary of the method: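 Cytotoxicity was scored as loss of cellular ATP in N2a cells, a mouse neuroblastoma line. Compounds are applied in a qHTS concentration series for 40 hr at 37 °C.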

[9] = Cell Viability - NIH 3T3 (AID 541); conditions: NIH 3T3 cell viability, qHTS; at 92.2 µM (top of the series);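 note: plate controls were DMSO alone for no effect and tamoxifen positive control for full effect; nearly all actives have a fitted effect of over 25% in size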
Summary of the method: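 Cells seeded at 1000/well, rested 5 hr at 37 °C, then dosed and incubated 40 hr at 37 °C. CellTiter-Glo added, 20 min room temperature, luminescence read. AC50 by Hill fit.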

[10] = Cell Viability - HUV-EC-C (AID 542); note: % is set by controls: 0 for no effect and ±100 for the full control effect; nearly all actives have a fitted effect of over 35% in size
Summary of the method: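 Cells were seeded at 1000 per well and incubated 5 hr at 37 °C before compound addition. After 40 hr at 37 °C, CellTiter-Glo reagent was added for 20 min and luminescence read. AC50 values came from Hill-equation modelling.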

[11] = Cell Viability - H-4-II-E (AID 543); note: % is set by controls: 0 for no effect and ±100 for the full control effect; nearly all actives have a fitted effect of over 35% in size
Summary of the method: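 Cells seeded at 1500 per well and rested 5 hr; compounds added; 40 hr incubation at 37 °C; CellTiter-Glo added, 20 min at room temperature; luminescence read. Hill-equation fits gave AC50.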

[12] = Cell Viability - SH-SY5Y (AID 544);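 note: 0% = DMSO alone and -100% = 100 µM tamoxifen; nearly all actives have a fitted effect of over 55% in size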
Summary of the method: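 Cells were plated at 1500 per well and allowed 5 hr at 37 °C. Compounds were added across a concentration range and incubated 40 hr at 37 °C. CellTiter-Glo was added for 20 min at room temperature before luminescence reading.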

[13] = Cell Viability - Renal Proximal Tubule (AID 545);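 note: 0% = DMSO only and -100% = 100 µM tamoxifen; nearly all actives have a fitted effect of over 40% in size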
Summary of the method: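 Luminescent ATP signal (CellTiter-Glo) served as the viability read-out after 40 hr compound exposure of freshly isolated rat proximal tubule cells at 37 °C. Concentration-dependent ATP loss was fitted with the Hill equation to give AC50.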

[14] = Cell Viability - Mesenchymal (AID 546);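 note: cells exposed to compound for 40 hours before reading; 0% = DMSO only and -100% = 100 µM tamoxifen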
Summary of the method: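 CellTiter-Glo luminescence (intracellular ATP, 20 min room temperature) after 40 hr compound exposure at 37 °C of 1000 glomerulus-derived human kidney mesenchymal cells/well; AC50 values obtained by fitting qHTS concentration-response data to the Hill equation.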

[15] = Cellular Toxicity (caspase-3) HepG2 (AID 654);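 note: cells exposed to compound for 16 hours before reading; 0% = DMSO alone and 100% = caspase signal from 100 µM tamoxifen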
Summary of the method: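 Caspase 3/7 activation in HepG2 is measured as rising luminescence after a 16 hr treatment at 37 °C. Values are scaled between DMSO basal and 100 uM tamoxifen, and AC50 is fitted with the Hill equation.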

[16] = Cellular Toxicity (caspase-3) Jurkat (AID 655);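 note: cells exposed to compound for 16 h at 37 °C before reading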
Summary of the method: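 5000 Jurkat cells/well; compound 16 hr, 37 °C; Caspase-Glo 3/7 added, 20 min RT; luminescence read. Norm: DMSO = 0%, tamoxifen 100 uM = 100%. AC50, Hill model.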

[17] = Cellular Toxicity (caspase-3) HUV-EC-C (AID 656);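 note: 0% = DMSO basal and 100% = 100 µM tamoxifen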
Summary of the method: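 qHTS; HUV-EC-C, 1000 cells/well; 5 hr settle, 16 hr cmpd, 37°C; Caspase-Glo 3/7, 20 min RT; luminescence. Norm: DMSO = 0%, tamoxifen 100 uM = 100%. Hill-fit AC50.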

[18] = Cellular Toxicity (caspase-3) SHSY5Y (AID 657);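 note: cells exposed to compound for 16 hours at 37 °C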
Summary of the method: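 qHTS, SH-SY5Y, 1500 cells/well, 5 h pre-incubation 37 °C; compound 16 h 37 °C; Caspase-Glo 3/7 1 h RT; luminescence. Norm.: DMSO = 0, 10 uM staurosporine = 100%. Hill fit → AC50.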

[19] = Cellular Toxicity (caspase-3) BJ (AID 658);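 note: 0% = DMSO basal and 100% = 10 µM staurosporine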
Summary of the method: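 Caspase-Glo 3/7 luminescence, read 1 hr after reagent at room temperature, in normal BJ fibroblasts exposed 16 hours at 37 °C. AC50 values from Hill-equation concentration-response, scaled between DMSO basal and 10 uM staurosporine as 100%.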

[20] = Cellular Toxicity (caspase-3) MRC-5 (AID 659);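 note: 0% = DMSO basal and 100% = 10 µM staurosporine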
Summary of the method: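 Luminescent Caspase-Glo 3/7 read-out (1 h, room temperature) after a 16 h, 37 °C compound exposure of MRC-5 lung fibroblasts at 1500 cells/well. Concentration-response AC50 from Hill equation; 0% DMSO, 100% 10 uM staurosporine.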

[21] = Cellular Toxicity (caspase-3) Mesangial (AID 660);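 note: combined caspase 3 and 7 activity read by Caspase-Glo luminescence; cells exposed to compound for 16 h before the caspase read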
Summary of the method: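 Seed cells derived from normal human renal glomeruli, incubate 5 h, add compounds across concentrations and incubate 16 h at 37 °C. Caspase 3/7 activation is then quantified by luciferase light, with AC50 derived by Hill modeling.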

[22] = Cellular Toxicity (caspase-3) SK-N-SH (AID 661);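 note: 0% = DMSO basal and 100% = 10 µM staurosporine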
Summary of the method: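 Cells were seeded and incubated 5 hr at 37 °C, dosed with compound over a concentration range for 16 hr, then given Caspase-Glo 3/7 reagent for 1 hr at room temperature before luminescence reading.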

[23] = Cellular Toxicity (caspase-3) H-4-II-E (AID 663);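 note: cells exposed to compound for 16 hr before readout; 0% = DMSO basal and 100% = 100 µM tamoxifen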
Summary of the method: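 Caspase 3/7 activation measured by luminescent aminoluciferin substrate cleavage after 16 hr compound treatment of H-4-II-E cells in complete medium. Increase normalized between DMSO (basal) and 100 uM tamoxifen (100%); Hill-equation AC50 from concentration-response.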

[24] = Cellular Toxicity (caspase-3) N2a (AID 665);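 note: compound exposure lasted 16 h at 37 °C before readout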
Summary of the method: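 Caspase-3/7 activation, measured as increased luminescence from aminoluciferin release, is quantified in mouse N2a cells exposed to compounds for 16 h. Values are normalized to DMSO and 10 uM staurosporine, with AC50 derived by Hill modelling.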

[25] = Cellular Toxicity (caspase-3) NIH 3T3 (AID 666);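 note: 0% = DMSO basal and 100% = 100 µM tamoxifen stimulation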
Summary of the method: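 Cells were plated at 1000 per well and incubated 5 hr at 37°C, then compound was added for 16 hr. Caspase-Glo 3/7 reagent followed for 20 min at room temperature before luminescence was read.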

Cc1ccccc1O
inactive: Potency [1] > 92 µM | Potency [2] > 92 µM | Potency [3] > 92 µM | Potency [4] > 92 µM | Potency [5] > 92 µM | Potency [6] > 92 µM | outcome [7] | activity change, negative = cytotoxicity [8] 4.57% | activity change, negative = cytotoxicity [9] 8.87% | outcome [10] | outcome [11] | outcome [12] | outcome [13] | outcome [14] | outcome [15] | outcome [16] | outcome [17] | outcome [18] | outcome [19] | outcome [20] | outcome [21] | outcome [22] | outcome [23] | outcome [24] | outcome [25]
